# Assay results taken from PubChem BioAssay (EPA / NIEHS).
# Records with an inconclusive call do not appear. Active and inactive are the calls of the source. How the source made its calls: active means hit-call score of the fitted dose curve at least 0.9, where 1 is the maximum; inconclusive means response in the unintended direction; inactive means score below 0.9.
# How the values were obtained:
# [1] = target: rat Catechol-O-Methyl Transferase (COMT), Comt (gene 24267) (UniProt P22734); test: NVS_ENZ_rCOMT: NovaScreen (NVS) Enzymatic Assay for rat Catechol-O-Methyl Transferase (COMT) (AID 2283235)
# Outline: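 Rat dorsal striatum extract served as COMT source; product quantified by HPLC/spectrophotometry, read at 0 h after dosing. Primary single-concentration screen at 25 uM, followed by concentration series to a 50 uM maximum.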
# [2] = tested on: bovine Angiotensin II Receptor Type 2 (AT2), gene 407157; test: NVS_GPCR_bAT2: NovaScreen (NVS) G Protein-Coupled Receptor Assay for bovine Angiotensin II Receptor Type 2 (AT2) (AID 2283240)
# Outline: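 Radioligand displacement on bovine cerebellar membranes, 1 hour incubation, filter-based scintillation counting; loss of signal vs DMSO. Duplicate single-point screen at 25 uM, then concentration-response to 50 uM maximum.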
# [3] = target: bovine Dopamine Receptor (DR), Non-selective Binding, DRD1 (gene 281125) (UniProt Q95136); test: NVS_GPCR_bDR_NonSelective: NovaScreen (NVS) G Protein-Coupled Receptor Assay for bovine Dopamine Receptor (DR), Non-selective Binding (AID 2283241)
# Description: NVS_GPCR_bDR_NonSelective is a biochemical, single-readout assay that uses extracted gene-proteins from Bovine striatal membranes in a tissue-based cell-free assay. Measurements were taken 1 hour after chemical dosing in a 48-well plate.NVS_GPCR_bDR_NonSelective is one of one assay component(s) measured or calculated from the NVS_GPCR_bDR_NonSelective assay. It is designed to make measurements of radioligand binding, a form of binding reporter, as detected with scintillation counting signals by Filter-based radiodetection technology.Data from the assay component NVS_GPCR_bDR_NonSelective was analyzed into 1 assay endpoint. This assay endpoint, NVS_GPCR_bDR_NonSelective, was analyzed in the positive analysis fitting direction relative to DMSO as the negative control and baseline of activity. Using a type of binding reporter, loss-of-signal activity can be used to understand changes in the binding as they relate to the gene DRD1. Furthermore, this assay endpoint can be referred to as a primary readout, because the performed assay has only produced 1 assay endpoint. To generalize the intended target to other relatable targets, this assay endpoint is annotated to the gpcr intended target family, where the subfamily is rhodopsin-like receptor. […]
# bovine Dopamine Receptor (DR), Non-selective Binding, DRD1 (gene 281125), sequence (Q95136 whole entry, looked up): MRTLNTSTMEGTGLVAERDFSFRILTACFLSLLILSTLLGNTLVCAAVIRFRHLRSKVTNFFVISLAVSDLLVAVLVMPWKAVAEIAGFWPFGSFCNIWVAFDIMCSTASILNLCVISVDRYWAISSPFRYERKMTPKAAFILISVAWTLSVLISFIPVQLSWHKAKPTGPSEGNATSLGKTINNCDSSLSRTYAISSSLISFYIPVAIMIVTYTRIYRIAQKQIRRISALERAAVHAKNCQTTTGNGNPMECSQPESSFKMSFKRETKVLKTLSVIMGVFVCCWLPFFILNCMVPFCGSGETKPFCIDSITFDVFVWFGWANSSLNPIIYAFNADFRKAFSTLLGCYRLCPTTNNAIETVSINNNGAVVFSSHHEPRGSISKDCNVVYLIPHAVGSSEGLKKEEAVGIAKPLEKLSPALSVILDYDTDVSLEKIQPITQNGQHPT
# rat Catechol-O-Methyl Transferase (COMT), Comt (gene 24267), sequence (P22734 whole entry, looked up): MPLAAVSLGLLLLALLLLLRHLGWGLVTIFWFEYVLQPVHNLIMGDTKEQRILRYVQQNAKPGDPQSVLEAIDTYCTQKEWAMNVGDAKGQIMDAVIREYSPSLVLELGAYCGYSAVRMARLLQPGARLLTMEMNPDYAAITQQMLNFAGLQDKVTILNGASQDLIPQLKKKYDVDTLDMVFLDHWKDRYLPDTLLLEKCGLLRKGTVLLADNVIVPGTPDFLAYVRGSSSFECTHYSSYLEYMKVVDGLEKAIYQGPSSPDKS
compound,measurement,setting,value
CC[C@H](C)C(=O)O[C@H]1C[C@H](O)C=C2C=C[C@H](C)[C@H](CC[C@@H](O)C[C@@H](O)CC(=O)O)[C@H]21,outcome,[1],inactive
c1ccc(C(O[C@@H]2CCCN(CCc3ccc4c(c3)OCO4)C2)c2ccccc2)cc1,outcome,[2],inactive
same,AC50,[3],10.6 µM (active)
CCCCCCCC/C=C\CCCCCCCC(=O)OC[C@@H](O)[C@H]1OC[C@H](O)[C@H]1O,outcome,[2],inactive
COS(C)(=O)=O,outcome,[3],inactive
